Measured values: PubChem BioAssay (Tox21)
Where “and” joins values, the source holds several entries; their conditions need not be identical. Identical values can stand only once. Inconclusive results are not listed. Some structures have more than one record in an assay (separate samples or runs), and their calls can disagree. Calls of active or inactive are those of the source. Unless noted, calls follow the shape of the dose curve; as a rule, active = well fitted curve in the direction sought with a large enough effect in the repeat runs; inconclusive = weak or mixed curves; inactive = no such curve, though single readings can be large; an effect the other way counts as inactive or inconclusive.

Experiments:
[1] = qHTS assay to identify small molecule agonists of the hypoxia (HIF-1) signaling pathway (AID 1224846; active = well fitted activation curve with a large enough effect in the signal ratio in the repeat runs, not every such curve was filed as active; the % refers to the signal ratio)
In short: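 Agonist mode reporter screen. ME-180 cells stably expressing bla under HRE control received test compounds in DMSO for 17 hrs (37C, 5% CO2), and beta-lactamase activity was then detected with the CCF4-AM FRET substrate.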

[2] = qHTS assay to identify small molecule agonists of H2AX - cell viability counter screen (AID 1224847; calls by dose curve; also: nearly all actives have a fitted effect of over 30% in size; also: potency is read from the fitted curve at half-maximal effect)
In short: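 Viability of CHO-K1 (wild type) cells after 3 hr compound exposure was measured by CellTiter-Glo luminescence.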

[3] = qHTS assay to identify small molecule antagonists of the estrogen related receptor (ERR) signaling pathway from Tox21 library (AID 1224848); also: nearly all actives have a fitted effect of over 50% in size; also: potency is read from the fitted curve at half-maximal effect
In short: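 ERR cell line, 2,000 cells/well. 6 h settle, then compound (DMSO) added; 18 h at 37 C; ONE-Glo luminescence after 30 min RT.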

[4] = qHTS assay to identify small molecule agonists of the estrogen related receptor (ERR) signaling pathway from Tox21 library (AID 1224849; calls by dose curve; also: nearly all actives have a fitted effect of over 15% in size); conditions: ERR reporter cell line, ONE-Glo luciferase, 18 h
In short: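 Quantitative HTS in agonist format: NTP ERR cell line, compounds transferred in DMSO after 6 h plating, 18 h incubation at 37 C, ONE-Glo luminescence endpoint.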

[5] = qHTS RealTime-Glo MT Cell Viability Assay in HepG2 cells - 24 hour (AID 1224867); also: nearly all actives have a fitted effect of over 50% in size; also: potency is read from the fitted curve at half-maximal effect
In short: (§1)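 Luminescence read-out: viable HepG2 cells reduce a prosubstrate to a NanoLuc substrate, giving a signal proportional to live cell number. Reads taken at 0, 8, 16, 24, 32 and 40 h of compound exposure at 37 C.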

[6] = qHTS RealTime-Glo MT Cell Viability Assay in HEK293 cells - 32 hour (AID 1224868); also: nearly all actives have a fitted effect of over 50% in size; also: potency is read from the fitted curve at half-maximal effect
In short: (§2)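 Nonlytic real-time viability readout: viable cells convert prosubstrate to NanoLuc substrate, giving luminescence proportional to live cell number. HEK293, 600 cells/well, compound added after 5 h, continuous culture at 37 C.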

[7] = A CellTox Green Cytotoxicity Assay to monitor cytotoxicity in HEK293 cells - 0 hour (AID 1224869); also: nearly all actives have a fitted effect of over 50% in size
In short: (§3)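 Dead-cell fluorescence measured kinetically: asymmetric cyanine dye, HEK293, 600 cells/well, 5 h settle, 23 nL cpd/DMSO, 37 C, reads 0–40 h every 8 h.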

[8] = A CellTox Green Cytotoxicity Assay to monitor cytotoxicity in HEK293 cells - 40 hour (AID 1224871); also: nearly all actives have a fitted effect of over 45% in size; also: potency is read from the fitted curve at half-maximal effect
In short: as §3

[9] = qHTS RealTime-Glo MT Cell Viability Assay in HEK293 cells - 16 hour (AID 1224872); also: nearly all actives have a fitted effect of over 50% in size; also: potency is read from the fitted curve at half-maximal effect
In short: as §2

[10] = qHTS RealTime-Glo MT Cell Viability Assay in HepG2 cells - 8 hour (AID 1224873); also: nearly all actives have a fitted effect of over 55% in size
In short: (§4)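 Real-time viability: cells seeded at 600 per well together with NanoLuc and cell-permeant prosubstrate, compounds added after 5 h incubation. Luminescence tracked at 0, 8, 16, 24, 32 and 40 h of exposure.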

[11] = A CellTox Green Cytotoxicity Assay to monitor cytotoxicity in HEK293 cells - 24 hour (AID 1224875); also: nearly all actives have a fitted effect of over 45% in size
In short: as §3

[12] = A CellTox Green Cytotoxicity Assay to monitor cytotoxicity in HepG2 cells - 16 hour (AID 1224876); also: nearly all actives have a fitted effect of over 45% in size; also: potency is read from the fitted curve at half-maximal effect
In short: (§5)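 First, HepG2 cells (600/well) mixed with reagent were plated; second, after 5 h at 37 C they received compounds via pintool; third, fluorescence was measured at 0 h through 40 h at 8 h intervals.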

[13] = qHTS RealTime-Glo MT Cell Viability Assay in HepG2 cells - 32 hour (AID 1224877); also: nearly all actives have a fitted effect of over 55% in size
In short: as §1

[14] = A CellTox Green Cytotoxicity Assay to monitor cytotoxicity in HepG2 cells - 24 hour (AID 1224878); also: nearly all actives have a fitted effect of over 45% in size; also: potency is read from the fitted curve at half-maximal effect
In short: as §5

[15] = A CellTox Green Cytotoxicity Assay to monitor cytotoxicity in HepG2 cells - 40 hour (AID 1224879); also: nearly all actives have a fitted effect of over 40% in size; also: potency is read from the fitted curve at half-maximal effect
In short: as §5

[16] = qHTS RealTime-Glo MT Cell Viability Assay in HEK293 cells - 0 hour (AID 1224880)
In short: (§6)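 600 HEK293 cells per well, dispensed already mixed with RealTime-Glo MT reagents. Compound dosing came 5 h later. The same wells were read for luminescence at 0, 8, 16, 24, 32 and 40 h of exposure at 37 C.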

[17] = qHTS RealTime-Glo MT Cell Viability Assay in HepG2 cells - 40 hour (AID 1224870); also: nearly all actives have a fitted effect of over 50% in size
In short: as §4

[18] = qHTS RealTime-Glo MT Cell Viability Assay in HEK293 cells - 40 hour (AID 1224874); conditions: RealTime-Glo luminescence; max response: stronger effect = lower value; also: nearly all actives have a fitted effect of over 50% in size; also: potency is read from the fitted curve at half-maximal effect
In short: as §6

[19] = A CellTox Green Cytotoxicity Assay to monitor cytotoxicity in HEK293 cells - 32 hour (AID 1224881); also: nearly all actives have a fitted effect of over 40% in size
In short: as §3

[20] = qHTS assay to identify small molecule agonists of H2AX (AID 1224845; active = well fitted activation curve with a large enough effect in the signal ratio in the repeat runs, not every such curve was filed as active; the % refers to the signal ratio; also: potency is read from the fitted curve at half-maximal effect)
In short: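 Phospho-H2AX Ser139 measured by HTRF (ex 320 nm; em 665 and 620 nm) after 24 hr antibody incubation. Compounds, 15 concentrations, 0.76% DMSO, were applied to CHO-K1 cells for 3hr at 37C before lysis.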
% is scaled to controls: 0 for no effect and ±100 for the full control effect.

Oc1ccc(Cl)cc1Cl
inactive: outcome [1] | Potency [2] | Potency [3] | activity change, positive = activation ([4]; at 92.4 µM (top of the series)) -0.925% and -0.996% | Potency [5] | Potency [6] | Potency [7] | Potency [8] | Potency [9] | Potency [10] | Potency [11] | Potency [12] | Potency [13] | Potency [14] | Potency [15] | Potency [16]

N#Cc1nn(-c2c(Cl)cc(C(F)(F)F)cc2Cl)c(N)c1S(=O)C(F)(F)F (stereo unspecified)
inactive: outcome [1] | activity change, positive = activation ([4]; at 42.5 µM (top of the series)) -52.7% | activity change, positive = activation ([4]; at 92.4 µM (top of the series)) -58.7% | Potency [5] | Potency [7] | Potency [17] | Potency [8] | Potency [10] | Potency [11] | Potency [12] | Potency [13] | Potency [14] | Potency [15] | Potency [16] | Potency [19]
active: Potency [2] 101 µM | Potency [3] 5.48 µM and 11.9 µM | Potency [6] 22 µM | Potency [9] 22 µM and 21.3 µM | Potency [18] 24.7 µM

N#Cc1cccnc1
inactive: outcome [1] | Potency [2] | Potency [3] | activity change, positive = activation ([4]; at 92.4 µM (top of the series)) 5.82% and 1.56% | Potency [5] | Potency [6] | Potency [7] | Potency [17] | Potency [8] | Potency [9] | Potency [10] | max response [18] -3.64% and -3.39% | Potency [11] | Potency [12] | Potency [13] | Potency [14] | Potency [15] | Potency [16]

CC1CC(=O)O1 (stereo unspecified)
inactive: Potency [20] | outcome [1] | Potency [2] | Potency [5] | Potency [6] | Potency [7] | Potency [17] | Potency [8] | Potency [9] | Potency [10] | Potency [11] | Potency [12] | Potency [14] | Potency [15] | Potency [16] | Potency [19]

CC1=C(C(=O)Nc2ccccc2)SCCO1
inactive: outcome [1] | Potency [2] | activity change, positive = activation ([4]; at 92.4 µM (top of the series)) -23.3% and -26.7% | Potency [5] | Potency [6] | Potency [7] | Potency [8] | Potency [9] | Potency [10] | max response [18] -20.6% and -17.9% | Potency [11] | Potency [12] | Potency [13] | Potency [14] | Potency [15] | Potency [16] | Potency [19]

OCCOCCO
inactive: Potency [20] | outcome [1] | Potency [2] | Potency [5] | Potency [7] | Potency [17] | Potency [8] | Potency [9] | Potency [10] | max response [18] -1.92% and 3.49% | Potency [11] | Potency [12] | Potency [14] | Potency [15] | Potency [16] | Potency [19]

OC(c1ccc(Cl)cc1)(c1cncnc1)c1ccccc1Cl (stereo unspecified)
49.8 µM (active) and inactive: Potency [12]
active: Potency [2] 115 µM | Potency [3] 11.1 µM and 54.5 µM | Potency [5] 31.4 µM | Potency [6] 6.27 µM and 24.5 µM | Potency [9] 11.2 µM | Potency [18] 5.59 µM and 27.5 µM
19.8 µM (active) and inactive: Potency [8]
17.7 µM (active) and inactive: Potency [15]
25 µM (active) and inactive: Potency [14]
inactive: outcome [1] | activity change, positive = activation ([4]; at 92.4 µM (top of the series)) -83.4% and -41.2% | Potency [7] | Potency [16]

CC1(C)C(C(=O)OC(C#N)c2cccc(Oc3ccccc3)c2)C1(C)C (stereo unspecified)
inactive: Potency [20] | outcome [1] | activity change, positive = activation ([4]; at 92.4 µM (top of the series)) -46.1% and -24.4% | Potency [5] | Potency [6] | Potency [7] | Potency [8] | Potency [9] | Potency [10] | max response [18] -25.9% | Potency [11] | Potency [12] | Potency [13] | Potency [14] | Potency [15] | Potency [16] | Potency [19]
active: Potency [3] 30.9 µM | Potency [18] 22 µM

CCCCCCCCCc1ccc(O)cc1
inactive: Potency [5] | Potency [7] | Potency [17] | Potency [10] | Potency [13] | Potency [16]
44.1 µM (active) and inactive: Potency [8]
active: Potency [20] 102 µM and 101 µM | Potency [2] 90.7 µM and 101 µM | Potency [6] 9.87 µM and 5.49 µM | Potency [9] 6.99 µM and 4.36 µM | Potency [18] 11.1 µM and 6.92 µM | Potency [12] 39.3 µM | Potency [14] 44.1 µM and 38.9 µM | Potency [15] 24.8 µM

N#CCCCCC#N
inactive: outcome [1] | Potency [2] | Potency [3] | activity change, positive = activation ([4]; at 92.4 µM (top of the series)) 8.89% and 3.44% | Potency [5] | Potency [6] | Potency [7] | Potency [8] | Potency [9] | Potency [10] | Potency [11] | Potency [12] | Potency [13] | Potency [14] | Potency [15] | Potency [16] | Potency [19]

Nc1ccc2ccccc2c1
active: activity change, positive = activation ([4]; at 92.4 µM (top of the series)) 30.3%
inactive: outcome [1] | Potency [2] | Potency [3] | Potency [5] | Potency [6] | Potency [7] | Potency [17] | Potency [8] | Potency [9] | Potency [10] | max response [18] 5% | Potency [11] | Potency [12] | Potency [14] | Potency [15] | Potency [16] | Potency [19]
